The values that follow come from PubChem BioAssay (NCI).

About 83,000 compounds went through this panel and 20% of them were active in at least one assay; those are over-represented in the sample as a whole.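 The test compound was applied at a single concentration to cells in 96-well plates for 48 hours, and percent growth was recorded.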 Activity calls are given as the source filed them. Rule for the calls: active = growth percent below 10; inactive = the rest.

The test system of this test is MDA-MB-468 breast. The test can be described thus: NCI-60 one-dose screen, 48 h (100 = growth as untreated, 0 = no growth, -100 = all killed). Particulars: 10 µM unless noted.
As to `CC/C(=C/c1cc(OC)ccc1O)c1ccc2cc(OC)ccc2[o+]1`, the growth is 45.8% (inactive).
Regarding `COC(=O)[C@@H](NC(=O)[C@@H](OC)[C@@H]1Cc2cc3cc(OC4CC(OC5CC(O)C(O)C(C)O5)C(O)C(C)O4)c(C)c(O)c3c(O)c2C(=O)[C@H]1OC1CC(OC2CC(OC3CC(C)(O)C(O)C(C)O3)C(O)C(C)O2)C(O)C(C)O1)C(C)C` (stereo not given in full), the growth was -3.89% (active).
With `O=C1Nc2c(c(=O)n(-c3ccccc3)c3ccccc23)C(c2ccc(Cl)cc2)N1` (stereo not given), the growth is 119% (inactive).
As for `CCOC1=C(Cl)C(=O)C(OCC)=C(Cl)C1=O`, the growth is 103% (inactive).
Regarding `CCC1=CC2CN(C1)Cc1c([nH]c3ccccc13)[C@@](C(=O)OC)(c1cc3c(cc1OC)N(C)[C@H]1[C@@](O)(C(=O)OC)[C@H](OC(C)=O)[C@]4(CC)C=CCN5CC[C@]31[C@@H]54)C2` (stereo not given in full), the growth is 44.4% (inactive).
Turning to `O=C(O)c1ccc2c(c1)C(=O)N(Cc1ccccc1)C2=O`, the growth is 96.2% (inactive).
As to `COC(=O)/C=C1/SC(=Nc2ccc(F)cc2)N(CCc2c[nH]c3ccc(O)cc23)C1=O`, the growth was 36% (inactive).
Consider `COc1ccc(-c2nc(SCCC(C)C)nc(Nc3ccc(C(=O)O)cc3)c2C#N)cc1`, for which the growth is 105% (inactive).
In the case of `O=C(c1ccc(Nc2nccc(NCCCCNc3ccnc4cc(Cl)ccc34)n2)cc1)N1CCCCC1`, the growth is -25.3% (active).
Take `COc1cccc(/C=C/C(=O)c2ccc(NC(=O)COc3cccc4cccnc34)cc2)c1`: the growth is 90.9% (inactive).
Consider `COc1ccc(C2=NOC(CC(=O)N(CCO)CCO)C2)cc1OC1CCCC1` (stereo not given), for which the growth was 90.2% (inactive).
Regarding `CC1(C)Cc2c(sc3ncn4nc(-c5ccc(O)cc5)nc4c23)CO1`, the growth was 61.4% (inactive).
With `COc1cc(/C=C2\CN(C)CC3=C2Nc2nc(SC)[nH]c(=O)c2C3c2cc(OC)c(OC)c(OC)c2)cc(OC)c1OC` (stereo not given), the growth is 39.5% (inactive).
With `Cn1cccc1/C=C1\C(=O)Nc2ccccc21`, the growth was -1.95% (active).
Consider `CSc1nc2ccc(C)cc2cc1/C=C1/C=C(c2ccccc2)NC1=O`, for which the growth is 49.1% (inactive).
In the case of `CSc1ccc(N=C=C(c2ccccc2)c2ccccc2)cc1` it was 97.1% (inactive).
In the case of `C=CCn1cc(-c2nc3ccccc3s2)c2cc(-c3ccc4c5c(cccc35)C(=O)N(N)C4=O)ccc21`, the growth is 95.4% (inactive).
As to `Clc1ccc2[nH]cc(-c3nc(-c4c[nH]c5ncccc45)cs3)c2c1`, the growth is 45.2% (inactive).
`Cc1cc(C#Cc2ccccc2)ccc1-n1c(/C=C/c2ccc(F)cc2)nc2ccccc2c1=O`: the growth is 49.3% (inactive).
For the compound `COc1ccc2c(c1)CCCC21C(=O)Nc2c(Cl)cccc21` (stereo not given), the growth was 109% (inactive).
As to `N#Cc1c(-c2cccs2)cc(-c2cccnc2)[nH]c1=O`, the growth was 101% (inactive).
`CCCCC(O)c1ccccc1` (stereo not given): the growth was 98.6% (inactive).
Regarding `O=C(CCc1nnc(Cn2cnc3nc[nH]c3c2=O)o1)c1nc2ncccc2[nH]1`, the growth is 102% (inactive).
As to `C=C(C)[C@@H]1CC[C@]2(C(=O)N3CCN(C)CC3)CC[C@]3(C)[C@H](CC[C@@H]4[C@@]5(C)C/C(=C/c6ccncc6)C(=O)C(C)(C)[C@@H]5CC[C@]43C)[C@@H]12`, the growth was 55.6% (inactive).
For `C/C(=N\NC(=O)CSc1nc2ccccc2c(=O)n1CCc1ccc(S(N)(=O)=O)cc1)c1ccc(Br)cc1`, the growth was 84.1% (inactive).
For `O=C1C(Cl)=C(NCCN2CCOCC2)C(=O)c2ncccc21`, the growth was -74.1% (active).
Take `Cc1ccc(-c2n[nH]c(=O)c3noc(-c4ccc(C)cc4)c23)cc1`: the growth was -8.93% (active).
Turning to `N/C(=N\C(N)=N\c1nc2ccccc2s1)c1ccc(Cl)cc1`, the growth is 94.6% (inactive).
For the compound `C/C(=N\NC(=O)c1ccncc1)c1ccc(N)cc1`, the growth was 97.1% (inactive).
Turning to `CCN1CCN(c2nc(NNC(=O)c3cccc(OC)c3)nc(N3CCN(C(c4ccccc4)c4ccccc4)CC3)n2)CC1`, the growth is 54.7% (inactive).
As to `OC1OC(COC(c2ccccc2)(c2ccccc2)c2ccccc2)C(O)C(O)C1O` (stereo not given), the growth is 89.7% (inactive).
For the compound `COc1ccc(N)c(S)c1`, the growth is 97.3% (inactive).
For `Cc1ccc2cc3c(NC(=O)c4cccnc4)nn(C)c3nc2c1` the value was 80.3% (inactive); for `CCN1CCN(Cc2ccc(C(=O)Nc3ccc(C)c(Oc4ccc(-c5[nH]nc6ncnc(N)c56)cc4)c3)cc2C(F)(F)F)CC1`, 118% (inactive).
On to `COc1cccc(C2=NN3C(C2)c2cc(Br)cc(OC)c2OC32CCN(Cc3ccccc3)CC2)c1` (stereo not given), for which the growth was 96.4% (inactive).
For `COC(=O)C(N)CC(C)C` (stereo not given) the value was 98% (inactive).
For the compound `O=C(Nc1ccsc1C(=O)NC1CCCCC1)c1ccc(F)cc1`, the growth was 101% (inactive).
For the compound `O=C(Nc1ccc(Cl)cc1)Nc1ccc(Cl)c(C(F)(F)F)c1`, the growth is 10.3% (inactive).
Take `Cc1ccc2c(n1)C(=O)C(Cl)=C(Nc1cccc(C(=O)OC(C)(C)C)c1)C2=O`: the growth was -57.7% (active).
Take `O=C(Nc1ccc(-n2cc(-c3ccncc3)c(-c3ccc(Cl)c(O)c3)n2)cc1)N1CCOCC1`: the growth is 112% (inactive).
